This assay can be described thus: anti-Giardia activity of synthetic compounds – Compounds Australia Scaffold Library subset, 24/48 h, primary screen (AID 1794835).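 For inhibition: 0% = parasite counts in DMSO vehicle wells.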 To be noted: Giardia lamblia BRIS/91/HEPU/1279 trophozoite counts, imaging, at 10 µM.
Setting [1] is: measured here: growth inhibition at 24 h, stronger effect = higher value.

In all, about 2,500 compounds went through this assay and about 45 (2%) were called active. Cut-off read from the data, not from the text of the source: active = inhibition mostly above about 45% (no sharp cut-off); inactive = mostly below about 37%. The entries come from a sample that favours actives as a whole.

Data on 46 compounds can be found in PubChem BioAssay AID1794835 (Parasite Biology Lab, Institute for Biomedicine and …, 2023).

Usually inhibition stands for the change of the read-out against control, counted positive when it falls.

On to `Cc1ccc(NC(=O)c2ccc(=O)n(CCN3CCOCC3)n2)cc1`, for which the inhibition (stronger effect = higher value) was 2.3% (inactive) and the inhibition under setting [1] is 1.4%.

For `Cc1ccc(NC(=O)C2=NN(CC(=O)Nc3ccc4c(c3)OCCO4)C(=O)CC2)cc1`, the inhibition result was “inactive”.

`Cc1ccc(NC(=O)c2cc3c(Cl)ccc4c3n2CCO4)cc1`: the inhibition was 49.3% (active) (stronger effect = higher value) and 30.6% under setting [1].

Turning to `CCOc1ccc(NC(=O)CN2C(c3ccc(C)cc3)=CC(c3ccccc3)n3nnnc32)cc1` (stereo unspecified), the inhibition entry is “inactive”.

As to `CCN(CC)CCN1C(=O)C(O)=C(C(=O)c2cccs2)C1c1ccc(C)o1` (stereo unspecified), the inhibition (stronger effect = higher value) is 15% (inactive).

Regarding `O=c1ccc(-c2nnco2)cn1Cc1ccc(F)c2cccnc12`, the inhibition entry is “inactive”.

Consider `CC1CCN(C(=O)c2n[nH]c(=O)c3ccccc23)CC1`, for which the outcome was inactive. The compound also returned an inhibition under setting [1] of 4%.

Regarding `CC1CCN(C(=O)c2oc3ccccc3c2NC(=O)c2ccc([N+](=O)[O-])o2)CC1`, the inhibition (stronger effect = higher value) was 95.2% (active) and the inhibition under setting [1] was determined as 87.8%.

As to `Cc1ccc(NC(=O)c2oc3ccccc3c2NC(=O)c2ccccc2)cc1`, the inhibition (stronger effect = higher value) is 1.2% (inactive).

Consider `Cn1cc(S(=O)(=O)N2CCN(C(=O)Cc3c[nH]c4ccccc34)CC2)cc1C(N)=O`, for which the inhibition entry is “inactive”.

With `Cc1cc(NCc2ccccc2CN2CCCC2)nc(-c2ccncc2)n1`, the inhibition result was “inactive”.

Consider `COc1ccccc1N1CCN(C(=O)c2cc(C3CC3)[nH]n2)CC1`, for which the outcome was inactive. Under setting [1], this compound displayed an inhibition of 9.6%.

As for `Cc1nn(-c2ccccc2)c2sc(C(=O)N3CCCCC3)cc12`, the inhibition was 39.6% (active) (stronger effect = higher value) and 21.1% under setting [1].

With `Cc1nn(Cc2ccccc2)c2sc(C(=O)N3CCN(C(=O)N4CCCCC4)CC3)cc12`, where the note is “stronger effect = higher value”, the inhibition is 14% (inactive).

Regarding `Cc1nn(-c2ccc(F)cc2)c2sc(C(=O)N3CCCCC3C(N)=O)cc12` (stereo unspecified), the inhibition result is “inactive”.

As to `COc1ccccc1N1CCN(C(=O)c2ccc3[nH]c(C)c(C)c3c2)CC1`, under “stronger effect = higher value”, the inhibition was 36.6% (inactive).

For the compound `COc1ccccc1N1CCN(C(=O)c2cc3c(C)nn(-c4ccc(C)cc4)c3s2)CC1`, the inhibition runs as follows: (stronger effect = higher value) 65.7% (active); under setting [1], 48%.

Take `Cc1ccc(-c2ncc(C(=O)NC3CCCCCC3)c(C)n2)cc1`: the compound was called inactive. Under setting [1], this compound came in with an inhibition of 6.7%.

Regarding `COc1cccc(CNC(=O)Cn2ccc3sccc3c2=O)c1`, the inhibition (stronger effect = higher value) is 6.6% (inactive) and the inhibition under setting [1] was determined as 0.5%.

Regarding `COc1cccc(N2CCN(C(=O)C3CCN(c4nc(NC(C)=O)ns4)CC3)CC2)c1`, the inhibition by setting is: (stronger effect = higher value) 16.2% (inactive); under setting [1], 7.9%.

Regarding `CCCc1cc(N2CCOCC2)n2nc(C)c(-c3ccccc3)c2n1`, the inhibition (stronger effect = higher value) is 20.2% (inactive).

In the case of `Cc1cc(NC(=O)CN2c3ccccc3NC3=C(C(=O)CC(C)(C)C3)C2c2ccccc2)no1` (stereo unspecified), the inhibition result was “inactive”.

For `Cn1cnc2onc(C(=O)NC3CCCCC3)c2c1=O`, the inhibition result was “inactive”.

On to `O=S(=O)(c1cccc(F)c1)N1CC(OCc2cccc(F)c2)C1`, for which the inhibition (stronger effect = higher value) was 10% (inactive) and the inhibition under setting [1] worked out at 1.5%.

Regarding `COc1ccc(C(=O)c2c(N)c(-c3nc(-c4cc(OC)ccc4OC)cs3)c3ccccn23)cc1`, the outcome was inactive. The same compound showed an inhibition under setting [1] of 3.8%.

As to `Nc1c(-c2nc(-c3ccccc3)cs2)c2ccccn2c1C(=O)c1ccc2c(c1)OCO2`, the inhibition is 83.1% (active) (stronger effect = higher value) and 63.2% under setting [1].

Take `Cc1nc2sccn2c1-c1nc(-c2ccccc2)c(C(=O)c2ccc3c(c2)NC(=O)CO3)s1`: the inhibition runs as follows: (stronger effect = higher value) 7% (inactive); under setting [1], 1.6%.

As for `COc1cccc(C(=O)N2CCN(CC3CCCO3)CC2)c1` (stereo unspecified), the inhibition result is “inactive”.

As to `CCOc1ccc(NC(=O)N2Cc3cccn3-c3ccccc32)cc1`, the inhibition entry was “inactive”.

Take `CN1CCCN(c2ncnc3cc(Cl)ccc23)CC1`: the inhibition result is “inactive”.

Regarding `COc1ccc(-c2csc(-n3nccc3C(F)(F)F)n2)cc1OC`, the inhibition is 27.9% (inactive) (stronger effect = higher value) and 8% under setting [1].

With `N=C1C(c2nc(-c3ccc(Cl)cc3)cs2)=C(O)CN1CCc1ccccc1`, the inhibition entry was “inactive”.

As for `COc1ccc(-c2csc(C3=C(O)CN(CC(C)(C)CN(C)C)C3=N)n2)cc1OC`, the inhibition was 76.8% (active) (stronger effect = higher value) and 23.9% under setting [1].

In the case of `Cc1ccc(COCc2nn(C)c3c2CN(C(=O)Nc2ccccc2)CC3)cc1`, the compound was classed as inactive. The inhibition under setting [1] worked out at 4.7%.

For the compound `CCn1cc(C(=O)NCc2ccccc2)c(=O)c2ccc(C)nc21`, the inhibition is 6.1% (inactive) (stronger effect = higher value) and 8.9% under setting [1].

As to `Cc1ncncc1C(=O)N1CCN(CC(O)C(C)(C)C)CC1` (stereo unspecified), the inhibition result is “inactive”.

For `COc1ccc(Nc2cc(C)nc(N3CCN(C(=O)c4ccccc4)CC3)n2)cc1`, the inhibition is 29.3% (inactive) (stronger effect = higher value) and 5.55% under setting [1].

On to `COc1ccc(NC(=O)N2CCN(c3cc(C)nc(N4CCOCC4)n3)CC2)cc1`, for which the inhibition is, setting by setting: (stronger effect = higher value) 44.4% (inactive); under setting [1], 12.7%.

In the case of `COc1ccc(Nc2cc(C)nc(N3CCN(C(=O)Nc4cccc(OC)c4)CC3)n2)cc1`, the inhibition reads like this: (stronger effect = higher value) 86.6% (active); under setting [1], 49.4%.

Consider `CN(C)C(=O)CN1CCCN(Cc2ncc(C(C)(C)C)o2)CC1`, for which the inhibition (stronger effect = higher value) is 1.9% (inactive) and the inhibition under setting [1] worked out at 6.5%.

As to `CCN(Cc1ccccc1)C(=O)c1cc(-c2ccccc2)n[nH]1`, the inhibition by setting is: (stronger effect = higher value) 36.1% (inactive); under setting [1], 19.1%.

On to `Cc1noc(C)c1S(=O)(=O)N1CCC(C(=O)NCC(c2ccccc2)N(C)C)CC1` (stereo unspecified), for which the call was inactive. The same compound gave an inhibition under setting [1] of 10.5%.

In the case of `Cc1nn(C)c2sc(C(=O)N3CCN(S(=O)(=O)c4ccc(Br)cc4)CC3)cc12`, where the note is “stronger effect = higher value”, the inhibition was 10.6% (inactive).

Take `CCOc1ccc(C(=O)Nc2ccc(-c3nnc4n3CCCCCC4)cc2)cc1`: the inhibition entry was “inactive”.

Regarding `COc1ccc2c(c1)CCc1c-2noc1-c1ccc(NC(=O)c2cc(C)nn2C)cc1`, the inhibition entry was “inactive”.

In the case of `COc1ccc(NC(=O)c2ccc(-c3cc(NC4CCCCC4)ncn3)cc2)cc1`, the inhibition reads like this: (stronger effect = higher value) 51% (active); under setting [1], 17.1%.
